Bioassay records: PubChem, National Center for Advancing Translational Sciences (NCATS)
Pf growth 96h: inhibits malaria parasite growth, 96 h. P. falciparum luciferase reporter growth, 96 h. Potency, µM (doses to about 28.7 µM), for inactives: at the highest dose activity change, negative = inhibition, most hits filed as inhibitors. 320,000 compounds, 6.9% hits. AID 504834; further: potency means the concentration at half of the fitted maximal effect; on the % scale 0 is the no-effect control and ±100 the full control effect
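Two parasite generations (96 h, 37 C, 5% CO2) of compound exposure in infected erythrocytes (0.05% parasitemia, 2% hematocrit). Luciferase-reporter P. falciparum; decreased luminescence indicates inhibited growth, aimed at apicoplast-acting delayed death.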
Shiga toxin inh: Shiga toxin inhibition; Vero cells, Shiga toxin protein synthesis inhibition reporter; inhibition, % at 38.7 µM; 290,000 compounds, 9.2% hits; in the data active means inhibition mostly above about 28%, no sharp cut-off; inactive means mostly below about 43%; further: 0% is about no effect
Pf growth 48h: P. falciparum growth inhibition at 48 hours (one generation) | P. falciparum luciferase growth in erythrocytes, 48 h | Potency, µM (series often up to 28.7 µM), for inactives: at the highest dose activity change, negative = inhibition, usual class: inhibitors | 310,000 compounds, 5.9% hits; further: potency means the concentration at half of the fitted maximal effect; on the % scale 0 is the no-effect control and ±100 the full control effect
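Luciferase-expressing parasites in RBCs, 2% Hct / 0.1% parasitemia final; RPMI 1640 + 0.5% Albumax; 37 C, 5% CO2, one generation; luminescence read-out, lower signal = inhibition.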
Cycloheximide cs: counter-screen for Shiga toxin inhibitors: cycloheximide protein synthesis inhibition | cell reporter, cycloheximide protein synthesis inhibition counterscreen | 300,000 compounds, 12% hits | max response, %; in the data active means max response mostly above about 13%, no sharp cut-off; inactive means mostly below about 14%; further: read at 38.3 µM for the half of the compounds with a filed dose; 0% is about no effect
* hit, by the source's call; ? = inconclusive; . = no result given; + = active, no number; [ ] = dose if it differs, or a comment. Compounds with a hit are over-represented: about 21% of the library has one in this group of screens. Unless noted, the call rests on the fitted dose curve; in most records, active means well fitted inhibition curve with a large enough effect; inconclusive means small, poorly fitted or top-dose-only effect, or another doubt; inactive means no such curve, though single readings can be large or run the other way.

SMILES	Pf growth 96h	Shiga toxin inh	Pf growth 48h	Cycloheximide cs
COc1ccccc1-c1c(C)nn2c(-c3ccccc3)cc(C)nc12	?	17	?	8
COc1ccc(-c2ccc(F)cc2)cc1C1C2C=CCC(C)C2C(=O)N1Cc1ccccc1 (stereo not drawn)	.	-2	.	0
Cc1ccc(-c2nc3ccccc3[nH]2)cc1NC(=O)/C=C/c1ccco1	?	177*	?	85*
CC(C)C(C(=O)NCC1CCCO1)N(C(=O)CNS(=O)(=O)c1ccccc1)C1CCCCC1 (stereo not drawn)	25%	-3	-14%	-3
Cc1nc(N2CCC(C)CC2)c2nnn(Cc3ccccc3)c2n1	15µM*	56*	12µM*	12
Cc1cccnc1NC(=O)C1CCC1	4%	.	6%	0
N[C@@H]1C(O)OC(CO)C(O)C1O (stereo partly drawn)	-14%	.	12%	.
COc1cccc(C(=O)Nc2ccccc2-c2ccccc2)c1	-7%	.	?	.
Cn1c(SCC(=O)NCc2ccco2)nc2ccccc2c1=O	-10%	73*	7%	7
Clc1ccc(-c2nc(Cc3ccccc3Cl)no2)cc1	5%	12	50%	15
CC(C)CC(c1nnnn1CCc1ccccc1)N1CCC(C(N)=O)CC1 (stereo not drawn)	9.3µM*	3	19%	-1
O=C(Nc1cccc(-c2cn3c(n2)SCC3)c1)c1ccc(Br)o1	0.74µM*	29	17%	17
CCOc1ccccc1C(=O)Nc1cc(C)ccc1NC(=O)c1ccco1	?	-9	-9%	1
Cc1cc(-c2cc(C(=O)NCc3ccccc3)on2)nc(NC2CCCC2)n1	?	-6	?	-1
CC(C)CC(c1nnnn1Cc1ccc(F)cc1)N1CCC(C(N)=O)CC1 (stereo not drawn)	0%	-6	-22%	-6
Cc1ccc(OCCC(=O)OCC(=O)Nc2ccc(F)cc2)cc1	38%	.	8%	.
CCOc1ccc(N2C(=O)c3ccccc3NC2(C)CC)cc1 (stereo not drawn)	420%	.	374%	.
CC(NS(=O)(=O)c1ccc2c(c1)c(=O)n(C)c(=O)n2C)C(=O)NC1CCCCC1 (stereo not drawn)	?	-8	22%	-3
Cc1cc(OCC(=O)N(C(C)C)C(C)C)cc(C)c1Br	?	5	?	3
COC(CNC(=O)CSCc1nc(-c2ccc(SC)cc2)oc1C)OC	7%	26	21%	9
Cc1cccn2c(=O)nc(SCC(=O)NC3CCCCC3)nc12	11%	.	-21%	.
COCCCNC(=O)C(F)(F)C(F)(F)C(=O)NCCCOC	79%	4	5%	-2
Cc1ccc(C(=O)CCC(=O)Nc2ccccc2C)c(C)c1	131%	12	62%	29*
CN(C)C(=O)Oc1ccc2c(c1)O/C(=C\c1ccc(Cl)cc1)C2=O	22%	38	48%	12
CC1=NN(c2ccccc2)C(=O)C1C=Nc1ccccc1O (stereo not drawn)	?	27*	5.2µM*	14
SMILES	Pf growth 96h	Shiga toxin inh	Pf growth 48h	Cycloheximide cs
CC1Cc2ccccc2C(CCc2ccccc2)=N1 (stereo not drawn)	-6%	14	-3%	-1
CC1(C)Cc2c(C#N)c(SCCC#N)nc(N3CCOCC3)c2CS1	4.7µM*	-3	?	-2
COc1cc(C2N(c3cccc(Cl)c3)C(=O)C3CCCN32)cc(OC)c1OC (stereo not drawn)	-18%	-9	.	-8
CC(=O)Nc1ccc(N2CCOCC2)c([N+](=O)[O-])c1	17%	-9	23%	-9
O=C(c1ccccc1F)N1CCN(c2ccc([N+](=O)[O-])c(NCc3cccnc3)c2)CC1	10µM*	-6	?	-2
O=C(Nc1ccc(F)cc1F)c1ccc(-n2cccn2)c([N+](=O)[O-])c1	17%	16	-6%	16
N#C/C(=C\c1cccc([N+](=O)[O-])c1)C(=O)NCc1cccnc1	6.6µM*	4	7%	-1
OCCN1CCN(CCCN2c3ccccc3Sc3ccc(C(F)(F)F)cc32)CC1	1.9µM*	-25	5.2µM*	-7
COc1ccc(CNc2ccc3c(c2)CCC3)cc1Br	7.4µM*	70*	56%	41*
CN(C)C(=S)SCC(=O)NCc1ccc(F)cc1	?	51*	161%	29*
CCN(CCn1cccn1)C(=O)CCc1nnc(-c2ccc3c(c2)OCO3)o1	?	41	20%	-1
CS(=O)(=O)c1ccc(C(=O)NCCN2C(=O)S/C(=C\c3cccnc3)C2=O)cc1[N+](=O)[O-]	?	8	5.2µM*	31*
O=S(=O)(c1ccccc1)c1nc(-c2ccco2)oc1NCc1ccco1	.	-2	?	2
C=C(C)C1CC=C(C)/C(=N/NC(=O)c2ccoc2C)C1 (stereo not drawn)	-1%	+	17%	66*
Cc1cc(Cl)ccc1OCC(=O)Nc1ccc2oc(=O)ccc2c1	12µM*	0	-8%	1
CCOC(=O)C1(Cc2ccccc2Cl)CCN(C(=O)c2cnccn2)CC1	9.3µM*	94*	7%	50*
COc1cc(CCN2C(=O)c3cccc4cccc(c34)C2=O)c(S(=O)(=O)N2CCCCCC2)cc1OC	2.3µM*	5	?	-3
CCc1ccc(NC(=O)NCCCN2CCCC2=O)cc1	35%	31*	38%	28*
CSc1ncc(-c2ccc(Cl)cc2)[nH]1	193%	76*	255%	45*
CC1=CC(C)(C)N(S(=O)(=O)c2ccc(C)cc2)c2ccc(C)cc21	10µM*	-5	.	-5
NC(=O)c1ccccc1OCc1cccc2ccccc12	27%	22	21%	4
COc1ccc2c(c1)NP(=S)(Oc1ccccc1)N2 (stereo not drawn)	103%	86*	76%	64*
Cn1cc(C(CO)Cc2ccccc2)c2ccccc21 (stereo not drawn)	-28%	.	?	.
CN1CC(=O)NC1=NC(=O)C12CC3CC(CC(C3)C1)C2	12µM*	-9	?	-2
Cc1cc(C)c2c(N)c(-c3nnc(SCc4ccc(Cl)cc4)n3C)sc2n1	21%	0	-4%	-2
SMILES	Pf growth 96h	Shiga toxin inh	Pf growth 48h	Cycloheximide cs
COc1ccc(S(=O)(=O)N2CCC(C(=O)NC3CCCCC3)CC2)cc1OC	-8%	.	-20%	.
COc1ccc(CCNC(=O)CSc2nc3[nH]ncc3c(=O)n2-c2ccccc2Br)cc1OC	39%	8	?	2
O=C(NCC1CCCO1)c1c(O)c2c([nH]c1=O)CCCC2 (stereo not drawn)	?	29	88%	13*
O=C(Cn1ccc(C(F)(F)F)n1)N/N=C/c1ccc(N2CCOCC2)cc1	14%	-9	-7%	1
COC(=O)c1ccc(/C=C/c2ccc3cccc(OC(C)=O)c3n2)cc1	63%	117*	35%	57*
CSc1n[nH]c(NCc2ccc(Cl)cc2)n1	33%	51*	45%	15*
